Bioassay records: PubChem, Sanford-Burnham Center for Chemical Genomics
Compounds with a hit are over-represented: about 2.7% of the library has one in this group of screens.
MPTP block – inhibitors of mitochondrial permeability transition pore | isolated mouse mitochondria, Ca2+ swelling absorbance, 30 min | inhibition, % at 10 µM | 360,000 tested, 1.4% active | AID 602449;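 active = inhibition of 50% or more, scaled per plate between neutral and stimulator controls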;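 also: 0% = DMSO wells given calcium and 100% = 1 mM EGTA wells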
H9c2 TAG inh – triacylglycerol accumulation inhibition | H9c2 cells, Nile Red lipid (TAG) fluorescence; cells loaded with 200 µM oleic acid | inhibition, % at 12.5 µM | 230,000 tested, 0.66% active;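 active = pattern-corrected inhibition of lipid staining of at least 50% with the nuclear-stain viability signal not falling by more than 50%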;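 also: 0% = DMSO wells and 100% = triacsin C control wells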
aDG glyco up – increases alpha dystroglycan glycosylation; Pro5-aDG cells, alpha-DG glycosylation AlphaScreen (IIH6); 0% Pro5, 100% B10-LARGE cell signal; activation, % at 10 µM; 360,000 tested, 0.22% active;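 active = activation of at least 8% versus controls, or a plate z-score of at least 8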;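 also: Pro5 are CHO cells carrying HIG-tagged alpha-DG that lacks glycosylation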
NadD block – inhibitors of Staphylococcus aureus NadD; inhibition, % at 20 µM; purified NadD enzyme, colorimetric absorbance read-out; 360,000 tested, 0.78% active; in the data active = inhibition above about 26%
Rh123 counter – membrane potential counter-screen of mitochondrial pore inhibitors | shares compounds with MPTP block | isolated mitochondria, Rhodamine 123 fluorescence | inhibition, % at 10 µM | 5,000 tested, 78% active; in the data active = inhibition above about 22%;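 also: 0% = DMSO vehicle and 100% = positive control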
MPTP swell DR – dose response confirmation of mitochondrial permeability transition pore inhibitors; 780 tested, 58% active; AID 651561; IC50, µM; isolated mitochondria swelling, absorbance; shares compounds with MPTP block; in the data active = IC50 below about 20 µM
MPTP counter DR – counter-screen for mitochondrial permeability transition pore inhibitors, dose response | shares compounds with MPTP block | isolated mitochondria counterscreen, fluorescence read-out | IC50, µM | 780 tested, 49% active | AID 651564; in the data active = IC50 below about 80 µM
Numbers without * were called inactive; i = inactive; / = not tested or not shown.

SMILES	MPTP block	H9c2 TAG inh	aDG glyco up	NadD block	Rh123 counter	others
CC(Cc1cccs1)NC(=S)Nc1ccc(Cl)cc1 (configuration not stated)	83*	/	1	-2	95*
O=C(COc1ccc(Cl)cc1)Nc1ccc(Cc2ccncc2)cc1	75*	-24	0	-3	72*
COCCCNCCOCCOc1ccc(Cl)cc1C(C)(C)C	61*	/	2	-6	-15	MPTP swell DR=4.3*;MPTP counter DR=>80
COc1ccc(NC(=O)Nc2cc(C)ccc2OC)cc1	2	4	1	-1	/
COc1cccc(-c2nnc3sc(-c4ccccc4)nn23)c1	1	/	1	0	/
CC(C)(C)C1CCc2c(sc(NC(=O)CSc3ncn[nH]3)c2C#N)C1 (configuration not stated)	52*	22	3	22	66*
CCOC(=O)N1CCc2c(sc3nc(SC(C)C)n(N)c(=O)c23)C1	62*	/	2	-2	25*
CC(C)(C)C(=O)NC(=S)NNC(=O)C(c1ccccc1)c1ccccc1	92*	-19	1	1	-8
COc1ccc(C(O)Cn2c(=N)n(CCCN(C)C)c3ccccc32)cc1 (configuration not stated)	80*	11	1	2	-5
NC(=O)COC(=O)c1cc(=O)[nH]c2ccc(S(=O)(=O)Nc3ccc(F)cc3)cc12	-2	/	0	0	/
Cc1ccc([C@H]2C[C@H](n3cc(C4CC4)nn3)[C@@H](O)CN2CC2CCCCC2)cc1	-1	10	0	-8	/
CCN(CC)c1cccc(OC(=O)c2cccnc2Cl)c1	5	/	0	0	/
O=C(/C=C/c1cccc([N+](=O)[O-])c1)NCCSCc1ccc(Cl)cc1Cl	67*	4	0	3	73*
CCSc1nsc(NC(=O)Nc2ccc(F)cc2F)n1	72*	-16	0	-3	91*
Cc1ccc(C)c(N2CCN(C(C(=O)NC3CCCC3)C(C)C)CC2)c1 (configuration not stated)	-1	/	1	/	/
FC(F)Oc1ccc(NC(=S)NC2CCSc3ccccc32)cc1 (configuration not stated)	83*	7	0	-5	79*
O=C(/C=C/c1cccs1)Nc1ccc([N+](=O)[O-])cc1	81*	-10	0	-5	74*
COC(=O)c1ccc(NC(=S)NC2CC3CCC2C3)cc1 (configuration not stated)	101*	/	0	1	91*
O=C(/C=C/Nc1ccc(S(=O)(=O)Nc2ncccn2)cc1)c1cccs1	0	-2	0	3	/
COc1ccc(CCC(=O)Nc2ccc(OC)c(S(=O)(=O)N3CCCCC3)c2)cc1OC	-1	-6	0	1	/
O=c1[nH][nH]c2c1C(C1CCCCC1)OC(C1CCCCC1)C2 (configuration not stated)	3	/	0	11	/
O=C(CCC(=O)N1CCOCC1)NCc1cccc(C(F)(F)F)c1	-1	-4	0	2	/
O=C(NNC(=O)C1CC1)c1cc(Br)c(Br)s1	45	4	0	2	/
O=C(OCc1nc(-c2ccccc2Cl)no1)c1ccco1	-1	2	0	-2	/
O=[N+]([O-])c1ccc(/C=C/C2=NN(c3ccccc3)C(c3ccco3)C2)o1 (configuration not stated)	7	-299	0	10	/
SMILES	MPTP block	H9c2 TAG inh	aDG glyco up	NadD block	Rh123 counter	others
N#Cc1ccsc1NC(=O)CCN1C(=O)C2CCCCC2C1=O (configuration not stated)	-2	12	0	-3	/
CCOC(=O)N1CCC(Nc2c(Nc3cccc(CC)c3)c(=O)c2=O)CC1	89*	/	0	-3	72*
Oc1ccc(Br)cc1-c1cc(-c2ccccc2Cl)[nH]n1	74*	-21	0	-7	59*
CC1(C)SC(=S)N(NC(=O)Nc2ccccc2)C1N(O)C(=O)Nc1ccccc1 (configuration not stated)	58*	-12	0	1	70*
CC(C)CC1=NN2C(=N)/C(=C\c3coc4ccccc4c3=O)C(=O)N=C2S1	86*	/	0	10	82*
CCN(CC)C(=S)SC1CCCCN(C(=O)c2ccccc2)C1=O (configuration not stated)	2	-4	0	-9	/
Cc1ccc(Cl)cc1-c1cc(C(=O)N2CCN(c3ccncc3)CC2)[nH]n1	0	9	0	-2	/
Cc1nc2c(OCc3ccc(C(F)(F)F)cc3)cccn2c1N(C)CC1CC1	81*	-7	3	2	107*
CCCn1c(=N)n(CC(=O)c2ccc([N+](=O)[O-])cc2)c2ccccc21	2	1	1	0	/
S=C(Nc1ccc(Cl)cc1)NC1CCCCC1	82*	-9	0	6	93*
CC[C@]12c3[nH]c4ccccc4c3CCN1C(=O)C(CC(=O)NCCCOC)C[C@@H]2C(=O)N1CCN(C(=O)c2ccco2)CC1 (some centres not stated)	-1	9	0	5	/
O=C(NNc1ccc([N+](=O)[O-])cn1)Nc1ccc(N=Nc2ccccc2)cc1	91*	6	0	15	64*
Fc1ccccc1CNCCC(Cc1ccccc1)c1ccc2c(c1)OCO2 (configuration not stated)	85*	/	1	-9	-1	MPTP swell DR=5.4*;MPTP counter DR=16*
S=C(NCc1ccccc1)NNc1nc2ccccc2[nH]1	-7	9	0	0	/
CC(C)(C)C(C(=O)NCc1ccccc1)N1CCN(C(=O)C2CCCO2)CC1 (configuration not stated)	6	/	0	/	/
CN1CCN(c2ccccc2NC(=O)C(Cc2ccccc2)n2cccc2)CC1 (configuration not stated)	81*	-12	3	-7	-12	MPTP swell DR=i;MPTP counter DR=>80
S=C(NCC1CCCO1)Nc1ccc(Cl)c(Cl)c1 (configuration not stated)	60*	-14	0	-4	87*
Cc1cc(C(=O)CSc2nc3ccccc3c(=O)n2C)c(C)n1Cc1ccc2c(c1)OCO2	97*	-65	5	15	94*
COc1ccc(NC(=O)N(C)[C@H]2C[C@H]3c4[nH]c5ccc(-c6cccc(C)c6)cc5c4CCN3C[C@H]2[C@H](C)O)cc1	0	46	1	14	/
O=C1c2ccccc2C(Nc2cccc(C(F)(F)F)c2)N1Cc1ccco1 (configuration not stated)	63*	-6	1	-5	33*
CCc1ccc(OCC(=O)NC(NC(=S)Nc2ccccc2)C(Cl)(Cl)Cl)cc1 (configuration not stated)	80*	/	4	6	88*
COc1ccccc1CNc1ncnc2sccc12	52*	/	2	-8	76*
